Results as given in PubChem BioAssay AID485 (The Scripps Research Institute Molecular Screening Center, 2006).
Hit rate of the full screen: of about 170,000 compounds, about 460 (0.27%) were called active. The list comes from a sample in which actives are over-represented; it also holds similar structures and randomly drawn compounds. Values without a mark were called inactive.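 How the source made its calls: active means inhibition above the plate cutoff, the mean inhibition of test wells on that plate plus 3 SD (cut at about 28% in these data); inactive means the rest.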

The compounds below were run against Sphingosine 1-phosphate receptor 3 (Homo sapiens) (UniProt Q99500) (assay: inhibition of S1P-stimulated S1P3 activation – cell-based, primary screen (AID 485;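 further: cells challenged with S1P at its EC80 of 0.8 µM; blue over green emission ratio from cleaved BLA substrate after 4 h stimulation; 0% = S1P-stimulated wells and 100% = unstimulated DMSO-only wells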)). Details: CHO S1P3 NFAT-BLA reporter, FRET fluorescence, antagonist mode; at 4.98 µM; stronger effect = higher value.
Sequence of Sphingosine 1-phosphate receptor 3 (Homo sapiens) (Q99500 whole entry, looked up): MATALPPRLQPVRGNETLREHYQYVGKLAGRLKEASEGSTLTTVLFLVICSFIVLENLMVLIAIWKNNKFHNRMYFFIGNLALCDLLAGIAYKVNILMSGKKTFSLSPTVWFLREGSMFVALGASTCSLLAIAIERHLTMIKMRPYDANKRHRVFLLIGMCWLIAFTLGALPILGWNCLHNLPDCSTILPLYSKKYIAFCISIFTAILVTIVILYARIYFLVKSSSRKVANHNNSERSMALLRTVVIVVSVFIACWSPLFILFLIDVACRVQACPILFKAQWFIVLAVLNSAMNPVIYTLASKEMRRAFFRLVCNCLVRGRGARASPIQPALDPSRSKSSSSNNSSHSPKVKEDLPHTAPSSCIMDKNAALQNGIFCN

In order of rising inhibition:
1. Cc1cccc(C)c1N1CCN(S(=O)(=O)N2CCCCC2)CC1  -28.1%
2. CC1=NNC(=O)C1CC(=O)N/N=C/c1ccncc1 (configuration not stated)  -24.4%
3. CSCCNCc1cn(-c2ccc(F)cc2F)nc1-c1ccccc1C  -21.2%
4. CC(C)NC(=O)/C(C#N)=C\c1ccc(N(C)C)c(Br)c1  -16.2%
5. CCC(CC)c1nnc(NC(=O)c2nn(C)c(=O)c3ccccc23)s1  -16.1%
6. COc1cc2[nH]c(=O)n(Cc3ccc(C(=O)NC4CCN(Cc5ccccc5)CC4)cc3)c(=O)c2cc1OC  -15.1%
7. CCOC(=O)CN(C(=O)COc1nc(-c2ccccc2)cc(C)c1C#N)c1ccc(F)cc1  -12.8%
8. Cc1cc(C(C)(C)C)cc(S(=O)(=O)Nc2ccc(C(=O)O)cc2)c1C  -12.2%
9. CC(=O)NC(CC(=O)Nc1nccs1)c1ccccc1 (configuration not stated)  -11.7%
10. O=C(Nc1ccc2oc(-c3ccccc3F)nc2c1)c1ccco1  -11.6%
11. CC(=O)NC(=S)NNC(=O)c1ccc(Br)cc1  -11.1%
12. CCOc1cc(NS(=O)(=O)c2ccc(OC)cc2)c(OCC)cc1NC(C)=O  -10.8%
13. CCn1c(-c2cccnc2Cl)nc2cc(C)c(C)cc21  -10.7%
14. CCOC(=O)c1oc2c(CN3CCN(CCO)CC3)c(O)c(CC)cc2c(=O)c1-c1nc2ccccc2s1  -10.5%
15. COc1ccc(C2=NN(c3nc4ccccc4s3)C(=O)C2)cc1  -9.89%
16. O=C(CN1CCCCC1)Nc1ccccc1Cl  -9.78%
17. CCOc1ccc2sc(NS(=O)(=O)c3ccc(N)cc3)nc2c1  -8.22%
18. O=C(N/N=C/c1cccc([N+](=O)[O-])c1)c1ccncc1  -7.73%
19. COc1cccc(CC2(CO)CCCN(Cc3nc(-c4cccs4)oc3C)C2)c1 (configuration not stated)  -7.51%
20. Cc1nn(-c2ccc([N+](=O)[O-])cc2)c(N)c1-c1ccccc1  -7.46%
21. Cc1ccc(S(=O)(=O)N(C)C)cc1NC(=O)c1n[nH]c(=O)c2ccccc12  -6.86%
22. OCCC1CN(Cc2ccccc2-c2ccco2)CCN1Cc1ccsc1 (configuration not stated)  -6.06%
23. CCn1c(=O)c([N+](=O)[O-])c(NCc2ccc3c(c2)OCO3)c2ccccc21  -5.99%
24. CC1=CC2=NC(=O)/C(=C/c3coc4ccccc4c3=O)C(=N)N2O1  -5.98%
25. COc1ccc(NC(=O)C2CCC(CNc3c(N4CCCCC4)c(=O)c3=O)CC2)c(OC)c1 (configuration not stated)  -5.91%
26. COc1ccc(CN2C(=O)C(C)S/C2=N/N=C/c2ccco2)cc1 (configuration not stated)  -5.66%
27. CCc1ccc(Nc2nnc(SCC(=O)c3ccc4c(c3)NC(=O)CO4)s2)cc1  -5.18%
28. CS(=O)(=O)c1ccc2nc(NC(=O)c3ccc(N4CCCC4=O)cc3)sc2c1  -4.82%
29. C=CCN1CC(C)/C(=N\O)CC1C (configuration not stated)  -3.95%
30. C[C@@H](NC(=O)OC(C)(C)C)c1nnc(S(=O)(=O)Cc2ccccc2)o1  -3.71%
31. CC(NC(=O)C(=O)N/N=C/c1ccc(Cl)cc1)c1ccccc1 (configuration not stated)  -3.11%
32. CCOC(=O)C1=C(c2ccccc2)NC(=S)NC1c1ccc(Cl)cc1 (configuration not stated)  -1.74%
33. CCOC(=O)N1CCN(c2c(NCCN3CCN(c4ccccc4F)CC3)c(=O)c2=O)CC1  -1.55%
34. O=C(/C=C/c1ccc(Cl)cc1)Nc1ccc(S(=O)(=O)Nc2ncccn2)cc1  -1.53%
35. COc1ccc(CC(=O)N[C@@H](CCSC)c2nc3ccccc3[nH]2)cc1  -1.34%
36. COc1ccc(N2CCN(C(=O)/C(C#N)=C/c3ccccc3)CC2)cc1  -0.3%
37. COc1ccc(CNC(=O)CCC(=O)Nc2nnc(C(C)C)s2)cc1  -0.16%
38. Nc1nc(SC23CC4CC(CC(C4)C2)C3)ns1  -0.08%
39. O=C(Nc1ccccc1Cl)c1ccc2nsnc2c1  0.3%
40. Oc1c(Br)cc(/C=N/NC(=S)NCC2CCCO2)cc1Br (configuration not stated)  0.61%
41. Cc1cc(=O)oc2cc(OCCC[n+]3ccccc3)ccc12  0.67%
42. O=C(NCCN1CCOCC1)c1ccc2c(c1)N(Cc1ccc(Cl)cc1)CCS2  1.26%
43. COc1ccc(NS(=O)(=O)c2ccc(Oc3c(C#N)cccc3C#N)cc2)cc1  1.93%
44. CCOc1cc(N2CCOCC2)c(OCC)cc1NC(=O)c1ccc(C)s1  2.86%
45. COc1ccccc1NC(=O)c1c(Br)cnn1C  2.9%
46. Cn1c(C(=O)O)ccc1S(=O)(=O)N(Cc1ccccc1)Cc1ccccc1  3.65%
47. C=CCN(c1ccccc1C(=O)NCC(=O)OCC)S(=O)(=O)c1ccc(C)cc1  3.85%
48. COc1ccc(N2CCN(C(=S)Nc3ccc(S(N)(=O)=O)cc3)CC2)cc1  6.19%
49. Nc1nc(NCC2CCCO2)nc(Nc2ccccc2F)c1[N+](=O)[O-] (configuration not stated)  6.85%
50. COc1ccccc1C1CCN(C(=S)Nc2ccc(Br)cc2)CC1  7.17%
51. O=C(Nc1ccc(N2CCN(C(=O)c3ccccc3)CC2)c(Cl)c1)c1ncn[nH]1  7.3%
52. Cc1ccc(NC(=O)NNC(=O)c2sccc2-n2cccc2)cc1  8.38%
53. O=C(O)c1ccccc1OCc1ccccc1Cl  8.64%
54. Nc1cc(C(F)(F)F)ccc1N1CCOCC1  8.92%
55. COc1cc(OC)cc(/C(N)=N/O)c1  9.29%
56. Cc1nc(CNS(=O)(=O)c2cc([N+](=O)[O-])ccc2C)cs1  10.3%
57. NS(=O)(=O)c1ccc(NC(=O)COC(=O)c2cc3ccccc3oc2=O)cc1  11.2%
58. Cc1cc(C)nc(Nc2cc([N+](=O)[O-])ccc2C)n1  11.2%
59. Cc1cc(C)n(CC(C)NCc2c(C(=O)N3CCOCC3)nc3c(C)cccn23)n1 (configuration not stated)  16%
60. O=C(c1ccc(F)cc1)n1cc(C(=S)N2CCOCC2)c2ccccc21  16.1%

For `CNC(=O)Nc1cc(C(C)(C)C)no1`, the inhibition was 92.8% (active).
With `O=C(Nc1ccccc1Cl)/C(Cl)=C(\Cl)S(=O)c1ccccc1` (configuration not stated) the inhibition was 40.8% (active).
